{"source": "PubChem BioAssay (NCI)", "note": "The panel holds about 83,000 compounds, 20% with a hit somewhere; the sample as a whole holds those more often.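 Single-dose data. Exposure time 48 hours. Values below 10 considered active.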 Calls of active or inactive are those of the source.", "data": [{"system": "CCRF-CEM leukemia", "assay": "NCI-60 one-dose screen, 48 h (100 = growth as untreated, 0 = no growth, -100 = all killed)", "conditions": "10 µM unless noted", "experimental": "Growth inhibition of the CCRF-CEM human tumor cell line is measured as a screen for anti-cancer activity. Cells are grown in 96 well plates and exposed to the test compound for 48 hours. Compounds are tested at a single concentration, which is 10^-5 M for most compounds. The reported endpoint is percent growth (GI% or GIPRCNT), where numbers from 0 - 100% represent growth inhibition, and numbers from -100% - 0 represent cell death. For example, a value of 40 represents 60% growth inhibition. A value of 0 means no net growth occurred over the course of the experiment. A value of -40 indicates 40% of cells at the beginning of the experiment died by the end of the experiment. A value of -100 means all cells are dead at the end of the experiment.\nNCI-60 Human Tumor Cell Lines Screen was performed using the standard one-dose NCI protocol, which is described in more detail at https://dtp.cancer.gov/discovery_development/nci-60/default.htm.\nCompounds with GIPRCNT values below 10 were considered active. Activity score was based on GIPRCNT using the following formula: […]\nScore is 0 for GIPRCNT values of 100 or above, 50 for GIPRCNT values of 0, and 100 for GIPRCNT values of -100.", "values": [{"smiles": "C#CC(F)(F)[C@]1(O)CC[C@H]2[C@@H]3CCC4=CC(=O)CCC4=C3[C@@H](c3ccc(C4CC4)cc3)C[C@@]21C", "growth": "-63% (active)"}, {"smiles": "O=[N+]([O-])c1ccc(Nc2nc(NCCN3CCOCC3)ncc2[N+](=O)[O-])cc1", "growth": "98.1% (inactive)"}, {"smiles": "COc1cccc(NC(=O)c2sc3nc(C)c(C(C)=O)cc3c2N)c1", "growth": "51.6% (inactive)"}, {"smiles": "Cn1cc(-c2nonc2-c2cn(C)c3ccc(F)cc23)c2ccccc21", "growth": "14.9% (inactive)"}, {"smiles": "COc1ccc(-c2n[nH]nc2-c2csc3ccccc23)cc1OC", "growth": "22.8% (inactive)"}, {"smiles": "COc1ccc2nc(NC(=O)CSc3nnc4n3S(=O)(=O)c3ccccc3N4c3ccccc3)sc2c1", "growth": "-19.7% (active)"}, {"smiles": "Cc1ccc(-c2onc3c(=O)[nH]nc(-c4ccccc4)c23)cc1", "growth": "20.5% (inactive)"}, {"smiles": "CSc1ccc(-c2n[nH]nc2-c2cc3ccccc3s2)cc1", "growth": "52.6% (inactive)"}, {"smiles": "COc1cccc(C2=NN3C(C2)c2cc(Br)cc(OC)c2OC32CCN(Cc3ccccc3)CC2)c1", "note": "(stereo not given)", "growth": "109% (inactive)"}, {"smiles": "COc1ccc(C(=O)c2sc3nc4c(c(-c5cccnc5)c3c2N)CCCC4)cc1OC", "growth": "55.5% (inactive)"}, {"smiles": "CC(C)C[C@@H](NC(=O)[C@@H](Cc1ccccc1)NC(=O)c1cnccn1)B1Oc2ccc(C[C@H](NC(=O)[C@H](Cc3ccc4c(c3)OB([C@@H](CC(C)C)NC(=O)[C@@H](Cc3ccccc3)NC(=O)c3cnccn3)O4)NC(=O)[C@@H](N)CC3CCC4OB([C@@H](CC(C)C)NC(=O)[C@@H](CC5CCCCC5)NC(=O)C5CNCCN5)OC4C3)C(=O)NCCCC[C@@H]3NC(=O)[C@@H](Cc4ccccc4)NC(=O)[C@H](CC(=O)O)NC(=O)CNC(=O)[C@H](CCCNC(=N)N)NC3=O)cc2O1", "note": "(stereo not given in full)", "growth": "2.22% (active)"}, {"smiles": "COc1cccc2c1C(=O)c1c(O)c3c(c(O)c1C2=O)C[C@](O)(C(=O)CO)C[C@H]3O[C@@H]1C[C@@H](NC(=O)CCCCCN(C)C2(c3ccc(F)cc3)CC3CCC2C3)[C@H](O)[C@@H](C)O1", "note": "(stereo not given in full)", "growth": "-22.2% (active)"}, {"smiles": "O=C(/C=C/c1cccc([N+](=O)[O-])c1)c1ccc(O)c(CN2CCN(c3cc4c(cc3F)c(=O)c(C(=O)O)cn4C3CC3)CC2)c1", "growth": "0.194% (active)"}, {"smiles": "O=C(C(=O)c1ccc2c(c1)OCO2)c1ccc2c(c1)OCO2", "growth": "95.6% (inactive)"}, {"smiles": "COc1ccc(-n2nc(C)c3c(Nc4ccc(NC(=O)Nc5cccc(C(F)(F)F)c5)cc4)ncnc32)cc1", "growth": "18.2% (inactive)"}, {"smiles": "O=C(CCCCC(=O)N/N=C\\c1ccccc1O)N/N=C\\c1ccccc1O", "growth": "18.1% (inactive)"}, {"smiles": "O=C1c2c(O)cc(O)cc2-c2c(-c3ccc(O)cc3)oc3cc(O)cc1c23", "growth": "6.03% (active)"}, {"smiles": "CCCCC/C(C=C(C#N)C#N)=C/c1ccccc1", "growth": "13.9% (inactive)"}, {"smiles": "C#CCOc1ccc2ncnc(N3CCC(NC(=O)CCl)CC3)c2c1", "growth": "39.8% [8.25 µM] (inactive)"}, {"smiles": "COc1cccc2c1C(=O)c1c(O)c3c(c(O)c1C2=O)C[C@](O)(C(=O)CO)C[C@H]3O[C@@H]1C[C@@H](NC(=O)CCCN(C)C2(c3ccc(F)cc3)CC3CCC2C3)[C@H](O)[C@@H](C)O1", "note": "(stereo not given in full)", "growth": "-29% (active)"}, {"smiles": "O=C1NC(=O)C(c2ccc(Cl)cc2Cl)N1", "note": "(stereo not given)", "growth": "93.2% (inactive)"}, {"smiles": "Cc1ccc(NS(=O)(=O)c2ccc(-c3cnc(C4CC4)o3)cc2)cc1C", "growth": "23.5% (inactive)"}, {"smiles": "COc1ccc(NC(=O)c2ccc(/C=C/C(=O)c3ncc[nH]3)cc2)cc1", "growth": "29.1% (inactive)"}, {"smiles": "CN1CCN(Cc2ccc(NC(=O)c3cncc(C#Cc4cncn5ccnc45)c3)cc2C(F)(F)F)CC1", "growth": "36% (inactive)"}, {"smiles": "COc1ccc(-n2nc(C)c3c(Nc4ccc(NC(=O)Nc5ccc(Cl)c(C(F)(F)F)c5)cc4)ncnc32)cc1", "growth": "17.2% (inactive)"}, {"smiles": "Cc1cc(C)nc(SC2=C(Nc3ccc(C)c(Cl)c3)C(=O)N(Cc3ccccc3)C2=O)n1", "growth": "35.3% [30 µM] (inactive)"}, {"smiles": "C=C1C(=O)O[C@H]2[C@H]1CC/C(C=Nc1ccc(C(F)(F)F)cc1N)=C\\CC[C@@]1(C)O[C@@H]21", "growth": "-5.78% (active)"}, {"smiles": "CC1=C[C@H]2c3c(c(O)c(O)c4oc5ccccc5c(=O)c34)[C@H](c3cc(O)c(O)c4oc5ccccc5c(=O)c34)[C@H]2C(C)(C)C1", "growth": "5.39% (active)"}, {"smiles": "COc1cc2c(cc1OC)C(Sc1ccc(SC)cc1)c1c(nc(N)c(C#N)c1N)O2", "note": "(stereo not given)", "growth": "-32.7% (active)"}, {"smiles": "CCN(CC)CCCCNc1c2ccc(Cl)cc2nc2ccc(OC)cc12", "growth": "-27.8% (active)"}, {"smiles": "Nc1n[nH]c2ccc([C@@H]3Nc4cc5c(cc4[C@H]4C6CCC(C6)[C@@H]34)C(=O)NC5)cc12", "note": "(stereo not given in full)", "growth": "10.5% (inactive)"}, {"smiles": "COC(=O)c1ccc(NC(=O)c2ccc(-c3cccc([N+](=O)[O-])c3)o2)cc1", "growth": "107% (inactive)"}, {"smiles": "CN(CCCCCl)P(=O)(OCc1ccc([N+](=O)[O-])o1)C(F)(F)c1ccc(CC(=O)NC[C@@H](O)/C=C\\[C@@H](O)[C@H](CO)Cc2ccccc2)cc1", "note": "(stereo not given in full)", "growth": "70.7% (inactive)"}, {"smiles": "O=S(=O)(Nc1ccc(Cl)c(F)c1)c1ccc(-c2cnc(C3CC3)o2)cc1", "growth": "19.9% (inactive)"}, {"smiles": "COc1ccc(/C=C\\c2cc(OC)c(OC)c(OC)c2)cc1OCC(=O)Nc1ccc2nc(C)sc2c1", "growth": "15.5% (inactive)"}, {"smiles": "C=C1C(=O)O[C@H]2[C@H]1CC/C(COC(=O)NCc1ccc(OC)c(OC)c1)=C\\CC[C@@]1(C)O[C@@H]21", "growth": "-7.86% (active)"}, {"smiles": "CC1=C(O)C(=O)C(C(C#N)(C#N)C(C#N)C#N)C1", "note": "(stereo not given)", "growth": "112% (inactive)"}, {"smiles": "Nc1ccc(S(=O)(=O)O)c2ccc(N=Nc3ccc(N=Nc4ccc(S(=O)(=O)O)cc4)c4ccccc34)c(O)c12", "growth": "106% (inactive)"}, {"smiles": "O=C(O)COc1ccc(Cl)cc1C1CCCCC1", "growth": "92.1% (inactive)"}, {"smiles": "Cc1cc(N2CCN(c3ccnc4cc(Cl)ccc34)CC2)nc(N2CCOCC2)n1", "growth": "92.3% (inactive)"}]}]}
